These results are taken from PubChem BioAssay (NCATS).

In test [1] the target is Cytochrome P450 1A2 (Homo sapiens) (UniProt P05177). Briefly: p450-cyp1a2 (AID 410; calls by dose curve; note: potency is the fitted concentration of half-maximal effect;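 for activity change, negative = inhibition: -100% = full effect of reference inhibitor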). The method in brief: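 Inhibition was calculated relative to 57 uM furafylline (full inhibition). The reaction used human CYP1A2 at 20nM with Luciferin-ME at its Km, 100uM, driven by an NADPH-regenerating system for 60 min at room temperature.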
Chain of Cytochrome P450 1A2 (Homo sapiens) (P05177 whole entry, looked up): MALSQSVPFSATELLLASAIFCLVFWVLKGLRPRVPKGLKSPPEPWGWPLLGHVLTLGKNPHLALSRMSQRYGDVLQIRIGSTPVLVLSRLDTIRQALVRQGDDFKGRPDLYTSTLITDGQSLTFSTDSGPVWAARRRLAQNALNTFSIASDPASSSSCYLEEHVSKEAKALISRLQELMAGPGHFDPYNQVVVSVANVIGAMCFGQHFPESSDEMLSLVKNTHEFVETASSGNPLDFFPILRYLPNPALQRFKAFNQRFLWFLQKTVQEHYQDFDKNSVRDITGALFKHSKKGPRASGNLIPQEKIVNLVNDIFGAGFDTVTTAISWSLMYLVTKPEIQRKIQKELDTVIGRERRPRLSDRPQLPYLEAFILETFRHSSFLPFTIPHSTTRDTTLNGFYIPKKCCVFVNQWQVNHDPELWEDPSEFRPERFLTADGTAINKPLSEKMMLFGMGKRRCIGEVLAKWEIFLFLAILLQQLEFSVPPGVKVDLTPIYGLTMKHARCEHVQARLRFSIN
The target of test [2] is Glucocorticoid receptor (Homo sapiens) (UniProt P04150). Briefly: GR-GFP Redistribution (AID 450;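 active = compounds whose dose series gives a full or clear partial fitted curve of increased nuclear translocation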; note: potency is the fitted concentration of half-maximal effect). The following applies: U2OS GR-GFP nuclear translocation, laser cytometry, 2 h.
Chain of Glucocorticoid receptor (Homo sapiens) (P04150 whole entry, looked up): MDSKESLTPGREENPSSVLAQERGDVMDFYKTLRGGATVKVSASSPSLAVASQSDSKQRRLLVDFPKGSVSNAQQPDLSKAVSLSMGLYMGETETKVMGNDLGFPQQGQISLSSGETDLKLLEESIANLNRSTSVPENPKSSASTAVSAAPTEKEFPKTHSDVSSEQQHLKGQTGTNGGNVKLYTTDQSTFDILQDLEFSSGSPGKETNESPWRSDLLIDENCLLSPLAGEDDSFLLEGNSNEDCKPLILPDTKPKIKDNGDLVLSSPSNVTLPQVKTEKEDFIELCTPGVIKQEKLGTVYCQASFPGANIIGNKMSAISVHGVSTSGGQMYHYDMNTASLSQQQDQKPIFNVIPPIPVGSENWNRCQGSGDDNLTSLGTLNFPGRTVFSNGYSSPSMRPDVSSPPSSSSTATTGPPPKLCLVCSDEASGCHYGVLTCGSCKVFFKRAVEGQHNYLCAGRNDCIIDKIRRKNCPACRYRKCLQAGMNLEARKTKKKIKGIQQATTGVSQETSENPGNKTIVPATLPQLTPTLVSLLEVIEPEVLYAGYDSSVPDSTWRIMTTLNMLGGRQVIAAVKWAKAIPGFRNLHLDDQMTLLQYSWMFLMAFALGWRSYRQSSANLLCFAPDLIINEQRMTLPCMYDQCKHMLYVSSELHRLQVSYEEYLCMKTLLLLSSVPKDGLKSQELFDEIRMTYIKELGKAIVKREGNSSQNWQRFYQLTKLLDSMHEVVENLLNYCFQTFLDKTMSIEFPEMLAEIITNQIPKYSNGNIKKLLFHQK
The target is the same in test [3]. Briefly: GR-EFC Redistribution (AID 451; calls by dose curve; note: potency is the fitted concentration of half-maximal effect). The following applies: CHO-K1 GR-EFC translocation, beta-gal luminescence, 2 h. Summed up:
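Translocation of GR-ED fusion to nuclear EA restores b-gal, read by luminescence after 1 h room-temperature detection. Engineered CHO-K1 biosensor cells, 1,000/well, exposed 2 h at 37 C to titrations up to 46 uM final.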

Test [4] concerns the target 3',5'-cyclic-AMP phosphodiesterase 4B (Homo sapiens) (UniProt Q07343). Briefly: qHTS Assay for Inhibitors of PDE-IV (AID 607; active = well fitted activation curve with a large enough effect in the main read-out, with a control signal flat, not every such curve was filed as active; note: % of control where 0% means no effect). Summed up: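 ACTOne HEK293 cells carry a modified cAMP-gated CNG channel and express endogenous PDE4; plated 1000 cells/well, compounds up to 22.9 uM final. Membrane-potential dye fluorescence (ex 535/em 590) was read; parental cells received 10 uM forskolin + 100 uM RO 20-1724.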
On the technique in general: In qHTS, concentration-response curves come from the screen itself.

The target in test [5] is Cytochrome P450 3A4 (Homo sapiens) (UniProt P08684). Briefly: qHTS Assay for Activators of Cytochrome P450 3A4 (AID 885). Note: nearly all actives have a fitted effect of over 65% in size. The method in brief: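 20nM CYP3A4 + 25uM Luciferin-PPXE (=KM), 200mM KPO4; cpd 10 min RT; NADPH regen, 60 min RT; stop w/ detection buffer, 20 min; luminescence. Normalized to 57 uM ketoconazole.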
Chain of Cytochrome P450 3A4 (Homo sapiens) (P08684 whole entry, looked up): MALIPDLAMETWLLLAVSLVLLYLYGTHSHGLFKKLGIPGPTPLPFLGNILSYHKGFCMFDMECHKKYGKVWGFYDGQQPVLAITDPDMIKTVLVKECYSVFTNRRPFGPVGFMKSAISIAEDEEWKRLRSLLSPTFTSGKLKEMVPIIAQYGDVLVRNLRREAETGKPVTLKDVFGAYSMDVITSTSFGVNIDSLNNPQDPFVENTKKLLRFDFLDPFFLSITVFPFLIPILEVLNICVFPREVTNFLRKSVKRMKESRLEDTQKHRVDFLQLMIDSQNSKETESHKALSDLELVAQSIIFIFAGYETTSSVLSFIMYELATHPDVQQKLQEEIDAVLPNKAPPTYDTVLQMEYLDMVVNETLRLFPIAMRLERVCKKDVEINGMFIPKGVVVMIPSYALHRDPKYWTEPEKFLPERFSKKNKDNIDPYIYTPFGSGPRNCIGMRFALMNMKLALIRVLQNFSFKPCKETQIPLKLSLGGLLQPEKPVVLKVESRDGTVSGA
Test [6] has as its target Cytochrome P450 2D6 (Homo sapiens) (UniProt P10635). Briefly: qHTS Assay for Inhibitors and Substrates of Cytochrome P450 2D6 (AID 891). Note: potency is the fitted concentration of half-maximal effect; nearly all actives have a fitted effect of over 60% in size. The method in brief:
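Human CYP2D6 (5 nM) with 30 uM Luciferin-ME EGE (at Km) in 100 mM KPO4, compound preincubated 10 min, then NADPH regeneration system for 60 min at room temperature. Luciferin read by luminescence; normalized to 1.43 uM quinidine.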

For test [7], the target named is DNA dC->dU-editing enzyme APOBEC-3G (Homo sapiens) (UniProt Q9HC16). Briefly: qHTS for inhibitors of Vif-A3G interactions: Validation (AID 588379). Note: 0% is about no effect. Summed up:
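HeLa cells stably expressing Vif and A3G-eYFP, 700 cells/well, incubated overnight at 37 deg C, then exposed to compound overnight at 37 deg C. Inhibition of Vif-mediated degradation read as increased yellow fluorescence (Ex 488/Em 500-530) by laser-scanning cytometry.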

Test [8] has as its system Zika virus NS2B-NS3 protease. Briefly: Primary screen GU AMC qHTS for Zika virus inhibitors (AID 1347154).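 Note: 0% = no-inhibitor control and -100% = no-enzyme control; nearly all actives have a fitted effect of over 70% in size.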 The method in brief: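 Fluorogenic AMC-substrate cleavage by noncovalent NS2B-NS3 protease complex (25 nM, pH 8.0 Tris buffer with Tween 20) followed for 15 minutes at room temperature (~20% conversion). Percent inhibition from ex340/em450 signal change, fitted by 4-parameter Hill equation.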

Test [9] is described as follows: AP1 Signaling Pathway (AID 357; active = well fitted curve in either direction with a large enough effect, not every such curve was filed as active; note: % is set by controls: 0 for no effect and ±100 for the full control effect). The following applies: ME-180 AP-1-bla reporter, EGF-induced, beta-lactamase ratio, 5 h; at 38 µM (top of the series). Summed up:
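AP-1-bla ME-180 cells with beta-lactamase reporter under AP-1 response element, stimulated with EC50 EGF; compounds titrated, 5 hours at 37 degrees Celsius. CCF4 read at 460/530 nm ratio; positive and negative modulators judged by AC50.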

The nature of test [10]: NFAT Signaling Pathway (AID 444; active = well fitted curve in either direction with a large enough effect, not every such curve was filed as active;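 note: carbachol stimulus at about its EC50 of 1 µM final; % is set by controls: 0 for no effect and ±100 for the full control effect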). The following applies: Jurkat NFAT-bla M1, carbachol, beta-lactamase ratio, 5 h; at 38 µM (top of the series). Summed up: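 Read-out: CCF4 FRET ratio (460 nm/530 nm) after 1 h RT dye loading, used for %activity and AC50 from titration series. Cells: Jurkat NFAT-β-lactamase/M1 line, treated with compound plus 1 uM carbachol for 5 h, 37 °C.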

Test [11] is described as follows: Stat Signaling Pathway (AID 446; active = well fitted curve in either direction with a large enough effect, not every such curve was filed as active;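 note: ME-180 cervical cancer cells given 40 pM IL-6 alongside compound; SIE-controlled beta-lactamase reporter measured as 460/530 nm FRET emission ratio; % is set by controls: 0 for no effect and ±100 for the full control effect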). The following applies: ME-180 (cervical carcinoma) SIE beta-lactamase reporter, IL-6 stimulated, 5 h; at 38 µM (top of the series). Summed up:
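ME-180 SIE-bla cells; overnight plating; cpd + IL-6 40 pM, 5 h, 37 C; LiveBLAzer 2.5 h RT; 460/530 nm emission ratio. Normalized to 300 pM IL-6 and 125 nM JAK inhibitor controls.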

Test [12] deals with Mitogen-activated protein kinase 10 (Mus musculus) (UniProt Q61831). Briefly: JNK3 AlphaScreen Assay (AID 530; active = well fitted curve in either direction with a large enough effect, not every such curve was filed as active;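 note: kinase came from lysate of stimulated human HepG2 cells; signal reports phosphorylation of biotinylated GST-cJun 1-79 at Ser73 with 10 µM ATP; % is set by controls: 0 for no effect and ±100 for the full control effect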). The method in brief: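 Room-temperature AlphaScreen kinase assay; pre-activated HepG2 lysate as JNK3 source, biotin-GST-cJun(1-79) substrate, 10 uM ATP, compound 15 min preincubation.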
In general terms: Alpha assays give light when donor and acceptor beads are brought close together.

For test [13], the target named is Guanine nucleotide-binding protein G(i) subunit alpha-1 (Homo sapiens) (UniProt P63096). Briefly: qHTS Assay for Inhibitors of RGS12 GoLoco Motif Activity (Green Fluorophore) (AID 879).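 Note: 0% = labeled peptide with Gαi1 and full inhibition = labeled peptide alone without protein; negative values mean loss of peptide binding seen as reduced polarization.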 The method in brief: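 Fluorescence polarization assay: 50 nM Gαi1 with 10 nM FITC-labeled RGS12 GoLoco peptide in 10 mM Tris pH 7.5, 150 mM NaCl, 0.1 mM GDP, 0.05% NP40, 10 min at room temperature with compound.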
Chain of Guanine nucleotide-binding protein G(i) subunit alpha-1 (Homo sapiens) (P63096 whole entry, looked up): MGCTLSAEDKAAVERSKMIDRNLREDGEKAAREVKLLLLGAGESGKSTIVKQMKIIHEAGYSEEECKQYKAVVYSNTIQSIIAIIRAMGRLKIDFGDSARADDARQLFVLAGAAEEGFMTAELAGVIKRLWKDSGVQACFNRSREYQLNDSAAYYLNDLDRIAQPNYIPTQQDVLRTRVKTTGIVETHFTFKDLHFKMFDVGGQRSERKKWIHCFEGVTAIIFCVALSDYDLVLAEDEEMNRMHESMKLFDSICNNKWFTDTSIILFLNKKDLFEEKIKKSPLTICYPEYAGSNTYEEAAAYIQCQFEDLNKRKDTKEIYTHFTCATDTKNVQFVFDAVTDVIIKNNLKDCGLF

Test [14] in a line: qHTS Assay for Identification of Small Molecule Agonists for Thrombopoietin (TPO) Signaling Pathway (AID 917). Note: % is set by controls: 0 for no effect and ±100 for the full control effect. The method in brief: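 IL-3-dependent murine pro-B Ba/F3 cells, stably transfected with human TPO receptor and GpIIb-promoter luciferase, are incubated 24 hrs at 37 C with test compound and 26 pM TPO; luciferase signal is read after 10 min at room temperature.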
The target of test [15] is Pyruvate kinase (Leishmania mexicana) (UniProt Q27686). Briefly: qHTS Validation Assay for Inhibitors of Leishmania Mexicana Pyruvate Kinase (AID 945).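 Note: 0% = DMSO only neutral control wells.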 The method in brief:
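qHTS eight-point titrations against 0.2 nM LmPYK (E451W) in imidazole buffer pH 7.2 with 0.5 mM PEP, 0.1 mM ADP; 1 h, room temperature. Readout: PKLight luminescence, normalized to neutral DMSO wells.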

Test [16] concerns the target Pyruvate kinase PKM (Homo sapiens) (UniProt P14618). Briefly: qHTS Assay for Activators of Human Muscle Pyruvate Kinase (AID 954; active = well fitted curve in the direction sought with a large enough effect, not every such curve was filed as active;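 note: 0% = uninhibited enzyme and -100% = no enzyme or full thiadiazolimine inhibition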). Summed up:
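Luminescence from a luciferase ATP-detection/stop reagent reported PKM2 activity. Reactions contained 0.1 nM purified human enzyme, 0.5 mM PEP, 0.1 mM ADP and 7 mM MgCl2 at pH 7.2, run 1 h at RT.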

The target in test [17] is Alpha-galactosidase A (Homo sapiens) (UniProt P06280). Briefly: Counterscreen for Glucocerebrosidase Inhibitors: qHTS Assay for Human alpha-Galactosidase at pH 4.5 (AID 992). Note: 0% is about no effect. The method in brief:
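Enzyme at 2 nM final was combined with compound (0.7 nM to 77 uM) and 80 uM 4-methylumbelliferyl alpha-D-galactopyranoside in 50 mM citric acid, 0.005% Tween-20, pH 4.5. After 20 min at room temperature, fluorescence was read (Ex 365/Em 440 nm); AC50 came from Hill fits.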
Background: The purpose of a counterscreen is to sort out artefacts and off-target activity.

Test [18] addresses alpha-glucosidase (Oryza sativa, rice) (UniProt Q653V4). Briefly: Counterscreen for Glucocerebrosidase Inhibitors: qHTS Assay for Rice alpha-Glucosidase at pH 5.0 (AID 997).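 Note: 0% = full activity with enzyme and -100% = basal without enzyme.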 The method in brief:
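Rice alpha-glucosidase (4 nM final) with 400 uM 4-methylumbelliferyl-alpha-D-glucopyranoside in citrate buffer pH 5.0, 20 min at room temperature, stopped at pH 10; fluorescence 365/440 nm, compounds 0.7 nM–77 uM, AC50 from Hill fits.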

The target of test [19] is Ubiquitin carboxyl-terminal hydrolase 1 (Homo sapiens) (UniProt O94782). Briefly: Inhibitors of USP1/UAF1: Pilot qHTS (AID 504865).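 Note: rhodamine fluorescence freed from ubiquitin-rhodamine substrate followed over time; top concentration of the series differs between compounds; % is set by controls: 0 for no effect and ±100 for the full control effect; nearly all actives have a fitted effect of over 35% in size.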 The method in brief:
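Enzyme-free wells gave the negative control, while test wells held 1nM USP1/UAF1 preincubated with compound for 15 min at room temperature. Ub-Rho at 150nM final started the reaction, and fluorescence at 480/540 nm was recorded kinetically.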

Test [20] deals with Rap guanine nucleotide exchange factor 4 (Homo sapiens) (UniProt Q8WZA2). Briefly: Confirmatory qHTS for antagonist of cAMP-regulated guanine nucleotide exchange factor 4 (EPAC2) (AID 1645885). Note: potency is the fitted concentration of half-maximal effect; nearly all actives have a fitted effect of over 25% in size.
Test [21] deals with Cytochrome P450 2C9 (Homo sapiens) (UniProt P11712). Briefly: qHTS Assay for Inhibitors and Substrates of Cytochrome P450 2C9 (AID 883). Note: potency is the fitted concentration of half-maximal effect; nearly all actives have a fitted effect of over 60% in size. Summed up: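 Inhibition of CYP2C9 is scored as loss of luminescence, with 57uM sulphaphenazole defining 100% inhibition. Substrate Luciferin-H is used at 100uM, equal to its KM; enzyme at 10nM in 25mM KPO4, 60 min at 37C with NADPH regeneration.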

Test [22] has as its target Cytochrome P450 2C19 (Homo sapiens) (UniProt P33261). Briefly: qHTS Assay for Inhibitors and Substrates of Cytochrome P450 2C19 (AID 899). Note: potency is the fitted concentration of half-maximal effect; nearly all actives have a fitted effect of over 60% in size. The method in brief:
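5nM enzyme + 10uM Luciferin-H EGE (=KM), 50mM KPO4; cpd pin-transferred, 10 min 37C; NADPH regen, 60 min 37C; stopped w/ luciferin detection reagent, 20 min; luminescence. Normalized to 57uM ketoconazole (AC100).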

Values without a mark were called inactive. Inconclusive results are not listed. Calls of active or inactive are those of the source. Unless noted, calls come from the whole dose curve; as a rule, active = well fitted curve in the direction sought with a large enough effect; inconclusive = small, poorly fitted or top-dose-only effect, or another doubt; inactive = no such curve, though single readings can be large; an effect the other way counts as inactive or inconclusive. Where only a bound is given, the exact number is not on record here.

Chain of 3',5'-cyclic-AMP phosphodiesterase 4B (Homo sapiens) (Q07343 whole entry, looked up): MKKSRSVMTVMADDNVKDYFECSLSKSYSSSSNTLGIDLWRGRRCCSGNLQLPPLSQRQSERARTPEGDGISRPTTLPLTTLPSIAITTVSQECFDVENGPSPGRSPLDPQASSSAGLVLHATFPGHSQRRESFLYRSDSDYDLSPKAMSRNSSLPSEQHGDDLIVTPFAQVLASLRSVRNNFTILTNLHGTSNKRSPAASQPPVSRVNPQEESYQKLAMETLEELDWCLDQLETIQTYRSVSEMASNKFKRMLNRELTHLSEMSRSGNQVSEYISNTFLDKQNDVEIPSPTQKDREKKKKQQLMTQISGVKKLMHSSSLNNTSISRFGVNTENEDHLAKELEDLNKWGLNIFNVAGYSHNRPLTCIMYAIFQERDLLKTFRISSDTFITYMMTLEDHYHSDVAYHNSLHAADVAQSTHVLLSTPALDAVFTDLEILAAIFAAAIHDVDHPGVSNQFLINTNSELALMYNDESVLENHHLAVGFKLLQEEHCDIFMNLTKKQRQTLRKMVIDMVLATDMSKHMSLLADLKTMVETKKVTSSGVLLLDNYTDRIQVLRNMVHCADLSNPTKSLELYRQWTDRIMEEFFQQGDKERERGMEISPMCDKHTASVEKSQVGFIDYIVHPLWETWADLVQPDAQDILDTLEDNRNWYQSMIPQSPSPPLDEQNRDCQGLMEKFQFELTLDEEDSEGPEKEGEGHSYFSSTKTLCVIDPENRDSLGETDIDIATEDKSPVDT
Chain of DNA dC->dU-editing enzyme APOBEC-3G (Homo sapiens) (Q9HC16 whole entry, looked up): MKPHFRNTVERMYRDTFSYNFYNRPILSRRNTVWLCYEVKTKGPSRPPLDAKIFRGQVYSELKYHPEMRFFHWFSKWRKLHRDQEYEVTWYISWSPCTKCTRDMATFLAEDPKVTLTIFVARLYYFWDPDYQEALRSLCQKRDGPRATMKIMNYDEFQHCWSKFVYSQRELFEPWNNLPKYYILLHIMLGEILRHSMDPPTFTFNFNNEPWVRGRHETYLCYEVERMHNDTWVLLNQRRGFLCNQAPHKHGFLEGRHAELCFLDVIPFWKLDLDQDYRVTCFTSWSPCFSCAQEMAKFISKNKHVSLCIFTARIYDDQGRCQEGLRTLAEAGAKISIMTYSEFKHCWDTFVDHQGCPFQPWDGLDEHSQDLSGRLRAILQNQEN
Chain of Alpha-galactosidase A (Homo sapiens) (P06280 whole entry, looked up): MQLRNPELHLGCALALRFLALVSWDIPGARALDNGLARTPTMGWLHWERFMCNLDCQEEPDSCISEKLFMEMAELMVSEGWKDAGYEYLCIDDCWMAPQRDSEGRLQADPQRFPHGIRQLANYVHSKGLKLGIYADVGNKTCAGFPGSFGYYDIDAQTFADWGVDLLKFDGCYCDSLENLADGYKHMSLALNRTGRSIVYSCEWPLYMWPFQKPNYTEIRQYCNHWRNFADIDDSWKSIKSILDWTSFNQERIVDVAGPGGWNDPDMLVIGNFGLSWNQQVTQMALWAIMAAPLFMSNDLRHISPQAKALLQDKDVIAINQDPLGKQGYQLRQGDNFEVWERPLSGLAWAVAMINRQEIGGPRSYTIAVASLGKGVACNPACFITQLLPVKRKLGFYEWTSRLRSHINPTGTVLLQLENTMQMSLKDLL
Chain of Pyruvate kinase PKM (Homo sapiens) (P14618 whole entry, looked up): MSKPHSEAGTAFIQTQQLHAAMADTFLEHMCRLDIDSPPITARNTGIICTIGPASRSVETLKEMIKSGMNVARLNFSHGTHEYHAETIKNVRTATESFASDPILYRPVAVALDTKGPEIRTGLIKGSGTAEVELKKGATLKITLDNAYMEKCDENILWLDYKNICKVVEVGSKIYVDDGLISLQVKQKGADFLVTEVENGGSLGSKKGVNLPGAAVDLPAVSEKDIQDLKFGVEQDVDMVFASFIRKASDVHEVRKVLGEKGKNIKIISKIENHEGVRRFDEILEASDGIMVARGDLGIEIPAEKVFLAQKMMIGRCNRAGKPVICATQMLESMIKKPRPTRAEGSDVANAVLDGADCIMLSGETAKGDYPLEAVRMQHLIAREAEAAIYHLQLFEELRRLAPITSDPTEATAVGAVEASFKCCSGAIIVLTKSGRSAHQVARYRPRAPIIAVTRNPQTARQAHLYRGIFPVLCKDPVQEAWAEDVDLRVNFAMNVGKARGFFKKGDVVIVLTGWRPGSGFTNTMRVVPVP
Chain of Cytochrome P450 2D6 (Homo sapiens) (P10635 whole entry, looked up): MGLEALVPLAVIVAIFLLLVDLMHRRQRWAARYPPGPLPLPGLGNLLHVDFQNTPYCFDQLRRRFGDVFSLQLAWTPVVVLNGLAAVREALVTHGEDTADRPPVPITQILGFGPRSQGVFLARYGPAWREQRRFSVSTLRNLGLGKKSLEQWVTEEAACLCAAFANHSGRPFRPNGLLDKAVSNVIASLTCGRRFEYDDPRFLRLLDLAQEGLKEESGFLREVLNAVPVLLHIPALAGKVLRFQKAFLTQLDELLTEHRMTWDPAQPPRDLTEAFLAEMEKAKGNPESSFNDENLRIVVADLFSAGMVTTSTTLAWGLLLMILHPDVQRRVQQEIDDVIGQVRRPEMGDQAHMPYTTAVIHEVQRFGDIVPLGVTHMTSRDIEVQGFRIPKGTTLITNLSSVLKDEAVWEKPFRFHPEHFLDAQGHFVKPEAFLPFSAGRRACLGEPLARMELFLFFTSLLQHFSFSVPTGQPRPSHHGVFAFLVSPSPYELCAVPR

On to `C=CCN1CCN(c2nc3ccccc3nc2C#N)CC1`, for which the Potency in [1] is 0.1 µM (active); in [2] it was > 46 µM; in test [3], > 46 µM; in test [6], 1.26 µM (active). For the same molecule, the Potency entry in test [4], in test [5], in test [7] and in test [8] was “inactive” in each case.
Consider `O=C(NC[C@H]1CCCCN1)c1cc(OCC(F)(F)F)ccc1OCC(F)(F)F`, for which the activity change, negative = inhibition in test [9] is 4.16%; in [10], -11%. The activity, negative = inhibition in test [11] was -13.8%. Further, the Potency entry in test [12], in test [4], in test [14], in test [15], in test [7] and in test [8] was “inactive” each time. Moreover, the result in test [13], in test [16], in [17] and in test [18] was inactive.
Regarding `Cc1ccc(S(=O)(=O)NCc2ccccc2)cc1`, the figures for the Potency in test [1], in test [2] and in [3] were 0.501 µM (active), > 46 µM and > 46 µM, respectively. Also, the Potency result in [4], in test [7] and in test [8] was “inactive” throughout.
Take `N=C(N)SCCc1ccc(OCc2ccc([N+](=O)[O-])cc2)cc1`: the Potency in [1] is 31.6 µM (active); in test [2] it was > 46 µM; in test [3], > 46 µM. Besides, the Potency entry in test [12], in [4], in test [7] and in [8] was “inactive” throughout.
Take `N[C@@H](Cn1ccc(=O)n(Cc2ccccc2C(=O)O)c1=O)C(=O)O`: the Potency result in test [1], in test [12], in test [4], in test [19], in [7] and in test [8] was “inactive” each time. For the same molecule, the Potency in test [2] and in test [3] was > 46 µM each time.
On to `C/C=C\C[C@@H](C)[C@@H](O)[C@H]1C(=O)N[C@@H](CC)C(=O)N(C)CC(=O)N(C)[C@@H](CC(C)C)C(=O)N[C@@H](C(C)C)C(=O)N(C)[C@@H](CC(C)C)C(=O)N[C@@H](C)C(=O)N[C@H](C)C(=O)N(C)[C@@H](CC(C)C)C(=O)N(C)[C@@H](CC(C)C)C(=O)N(C)[C@@H](C(C)C)C(=O)N1C`, for which the Potency result in test [12] and in test [8] was “inactive” in each case. Besides, in [20], the Potency was 24.8 µM (active).
With `CN(CCc1ccc(Cl)c(Cl)c1)C[C@@H](O)COc1ccc(NS(C)(=O)=O)cc1`, the Potency was 15.8 µM (active) in test [1]; > 46 µM in test [2]; > 46 µM in [3]; 2.51 µM (active) in test [21]; 2 µM (active) in [22]. In addition, the Potency entry in test [12], in [4], in [5], in test [7] and in test [8] was “inactive” in each case.
